From PubChem BioAssay
RMI-FANCM inh: RMI-FANCM interaction inhibition; hit rate 0.58% among 70,000; FP signal (polarization) at 33 µM; AID 1159607; Fluorescence polarization, RMI core complex with F-MM2 peptide; active compounds read low; in the data active = FP signal below about 40
The depositor's hits bear a star; ! = a repeat was not active. This is one part of a sample in which hits are shown more often than they occur.

SMILES	RMI-FANCM inh
Cc1coc2ccccc2c1=O	63
Cc1c(O)ccc2c(CN3CCC4(CC3)OCCO4)cc(=O)oc12	25*
CCOC(=O)c1ccc(N=Cc2cc(Cl)cc(Cl)c2O)cc1	24*
COc1cc2cc3c4cc(OC)c(OC)cc4cc[n+]3c(C)c2cc1OC	12*!
O=C1C(NS(=O)(=O)c2ccccc2)=CC(=NS(=O)(=O)c2ccc(F)cc2)c2ccccc21	58
N#C/C(=C\c1ccc(O)c(O)c1)C(=O)c1ccc(O)c(O)c1	93
c1ccc(Oc2cccc(Oc3ccccc3)c2)cc1	58
COc1ccc2nc(-c3ccc(Cl)c(NC(=O)c4ccccc4C)c3)cn2n1	33*
O=C1Nc2ccccc2C1Cc1ccc(N=Cc2cc(Cl)cc(Cl)c2O)cc1 (configuration not stated)	37
COc1cc2cc(=O)[nH]c(C)c2cc1OC	50
COc1ccc(S(=O)(=O)N2CCOCC2)cc1C(=O)NCc1ccc2c(c1)OCO2	65
Cc1c(C)c(C)c(C(=O)CCc2cccc(N=Cc3cc(Cl)cc(Cl)c3O)c2)c(C)c1C	40
O=c1cc(-c2ccccc2)oc2cc(O)cc(O)c12	55
CN1CCN2c3ncccc3Cc3ccccc3C2C1 (configuration not stated)	57
N=C(N)Sc1cnc2ccccc2n1	37*
COc1ccc(CNC(=O)Cc2cc(=O)[nH]c(SCc3cccc(OC)c3)n2)cc1	55
COc1ccc(-c2cc3ccccc3n2CC(O)Cn2cnc(-c3ccccc3)c2-c2ccccc2)cc1 (configuration not stated)	64
COc1cccc2cc(C(=O)Nc3nnc(-c4cc(C)nn4C)o3)oc12	67
COc1cc(C(=O)Nc2ccccc2N2CCCCC2)cc(OC)c1OC	58
COc1ccc(N2C(=O)C3C4C=CC(O4)C3C2=O)cc1 (configuration not stated)	56
Cc1[nH]c2ccccc2c1C(Nc1nccs1)c1ccc(C(C)C)cc1 (configuration not stated)	53
O=C(NCCCn1ncccc1=O)Nc1ccc(OC(F)(F)F)cc1	65
S=c1[nH]nc(OCc2ccc(Cl)cc2Cl)n1-c1ccccc1	60
CCCn1nc(-c2ccco2)c2sc(N3CCOCC3)nc2c1=O	66
Cc1cc(=O)c(OCc2ccccc2F)cn1CC(=O)NCc1ccco1	54
SMILES	RMI-FANCM inh
Cc1ccc(CSc2nnc(Cc3ccsc3)n2C)cc1	62
Nc1ccc(Oc2cccnc2)nc1	-6*
CC(C)(C)C(=O)Nc1sc2c(c1C#N)CCCC2	58
COc1ccc(NC(=O)CC2SC(=N)NC2=O)c([N+](=O)[O-])c1 (configuration not stated)	64
O=C(NCc1ccco1)C(=O)NCC(c1ccc2c(c1)OCO2)N1CCN(c2ccccc2F)CC1 (configuration not stated)	60
CN(C)C(CNC(=O)c1cccs1)c1cccc2ccccc12 (configuration not stated)	50
COc1ccc(OC)c(S(=O)(=O)Nc2cc(Sc3ccccc3)c(O)c3ccccc23)c1	61
CCCN1CCCc2cc(CCNC(=O)C(=O)Nc3ccccc3OCC)ccc21	163
COc1ccc(N2CCN(Cc3cc(=O)oc4c3ccc3ccccc34)CC2)cc1	59
CC(C)(C)OC(=O)Cn1ccc(=O)[nH]c1=O	64
COc1ccc(-c2nn(-c3ccccc3)cc2CN(Cc2ccccc2)C(=O)/C=C/C(=O)O)cc1	61
Cn1cc(C(=O)N2CCOCC2)cc(NC(=O)c2ccc(Cl)cc2)c1=O	59
CCOC(=O)Cn1c(=NC(=O)c2c(F)cccc2F)sc2cc3c(cc21)OCO3	77
O=C(Cc1ccccc1)NN1C(=O)/C(=C/c2cccc([N+](=O)[O-])c2)SC1=S	59
CC(=O)N1CCc2c(sc(NC(=O)CSc3ccc(Cl)cc3)c2C(N)=O)C1	-4*
O=S(=O)(NC1CC1)c1ccc2ccccc2c1	59
CC(C)N1CCc2c(sc(NC(=O)CCS(=O)(=O)c3ccc(Cl)cc3)c2C(N)=O)C1	55
O=C(Cc1ccc2c(c1)OCO2)N1CCCCC1	53
COc1ccccc1N=Cc1ccccc1OC(=O)c1ccccc1Br	58
CC(c1ccccc1)N1C(=O)/C(=C\c2cccnc2)SC1=S (configuration not stated)	26*
Cc1ccc(S(=O)(=O)N(C)C)cc1	56
O=C1CSC2=NC3=C(CCc4ccccc43)C(c3cccs3)N12 (configuration not stated)	56
COc1ccc(N2CC(CNS(=O)(=O)c3ccc(Cl)cc3)CC2=O)cc1 (configuration not stated)	58
Cc1cc(NC(=O)COc2ccccc2F)n(-c2nc(-c3cccs3)cs2)n1	79
CC(=O)C1=C(c2ccccc2)c2cc(Cl)ccc2NC1	51
SMILES	RMI-FANCM inh
O=C(Cc1csc(Nc2ccc(OC(F)(F)F)cc2)n1)NCc1ccccn1	-3*
CCOC(=O)c1c(-c2ccccc2)oc2c1cc(OC(=O)c1cc(OC)cc(OC)c1)c1ccccc12	54
O=C(Nc1csc(-c2ccc(Oc3ccc(-c4nc(NC(=O)c5ccc(C(=O)c6ccccc6)cc5)cs4)cc3)cc2)n1)c1ccc(C(=O)c2ccccc2)cc1	25*
Cn1c(=O)cc2c3c(c(NS(=O)(=O)c4ccccc4)ccc31)C(=O)c1ccccc1-2	9*
COc1c(Br)cc(Br)c2c1OCCO2	62
CCOC(=O)CNC(=O)c1cc([N+](=O)[O-])ccc1Oc1ccc(OC)cc1	59
CCCN1CCCc2cc(CCNC(=O)c3c(F)cccc3F)ccc21	59
O=C(O)c1cc(O)ccc1O	62
COc1ccc2c(C)cc(SCC(=O)c3ccc(OC)c(OC)c3)nc2c1	125
CN1C(=O)c2cccc(NC(=O)c3ccno3)c2C1=O	64
O=C(CS(=O)(=O)c1ccc(Cl)cc1)Nc1ccc(F)c(F)c1F	57
COC(=O)c1c(-c2ccccc2)csc1NC(=O)CN1CCN(C)CC1	72
CCOc1cccc2cc(C(=O)NC(C)c3ccc(-n4ccnc4)cc3)c(=O)oc12 (configuration not stated)	61
CC1CCc2oc3c(cc(NS(=O)(=O)c4cccs4)c4ccccc43)c2C1 (configuration not stated)	64
CCOC(=O)N1CCc2c(sc(NC(=O)CCSc3ccc(Cl)cc3)c2C(N)=O)C1	58
C=CCc1cccc(/C=N\Nc2nc(-c3ccc4ccccc4c3)cs2)c1O	14*
CCOC(=O)C1CCN(C(=O)c2nn(-c3ccc(C)cc3)c(=O)cc2OC)CC1	54
CCOC(=O)c1ccc(N2CCOCC2)c(NS(=O)(=O)c2ccccc2[N+](=O)[O-])c1	52
c1ccc2c(c1)Nc1nc3ccccc3nc1O2	57
CC(=O)Nc1cccc(C2=CC(c3cccc(Br)c3)n3ncnc3N2)c1 (configuration not stated)	5*
Cc1ccc(C)c(S(=O)(=O)n2cccn2)c1	63
COCC(=O)N1CCCc2ccc(NS(=O)(=O)Cc3cccc(C)c3)cc21	73
Cc1cc(C)c(C#N)c(N2CCN(c3ccccc3)CC2)n1	50
CN=C(NS(=O)(=O)c1ccc(Br)cc1)c1ccc(Cl)cc1	60
COc1coc(C(=O)Nc2nc3c(C)cccc3s2)cc1=O	60
CSc1nn(CC(=O)Nc2cc(F)ccc2C)c(N)c1-c1nc(-c2ccc3c(c2)OCO3)no1	154
